# The whole screen tested about 2,000 compounds, of which about 110 (5.5%) showed an effect of 50% or more. This is one part of a sample in which strong results are shown more often than they occur.
# Biological target: Genome polyprotein (dengue virus type 2) (UniProt P29990)
# [1] = Thailand/16681/1984, Concentration 25.0 uM, Number of replicates 1.0
compound,measurement,setting,value
Cc1cc(CO)c2cccc(Cc3ccccc3NC(=O)[C@H](N)CCO)c2n1,inhibition,"Thailand/16681/1984, Concentration 49.95 uM, Number of replicates 2.0, Standard deviation 1.1804730410904682 %",-2.49%
same,inhibition,"Thailand/16681/1984, Concentration 99.9 uM, Number of replicates 2.0, Standard deviation 1.1029287785847963 %",-0.758%
Cc1cc(Cl)c2cccc(NC(=O)[C@@H]3CCCC[C@H]3N)c2n1,inhibition,"Thailand/16681/1984, Concentration 99.9 uM, Number of replicates 2.0, Standard deviation 1.2808103574664134 %",-9.95%
Cc1cc(CO)c2cccc(NC(=O)Cc3cccc(CN)c3)c2n1,inhibition,"Thailand/16681/1984, Concentration 49.95 uM, Number of replicates 2.0, Standard deviation 1.2018993187616485 %",15.4%
same,inhibition,"Thailand/16681/1984, Concentration 99.9 uM, Number of replicates 2.0, Standard deviation 0.39117400474888586 %",23.6%
Cc1cc(CO)c2cccc(NC(=O)CCN)c2n1,inhibition,"Thailand/16681/1984, Concentration 49.95 uM, Number of replicates 2.0, Standard deviation 0.675365146636023 %",28.7%
same,inhibition,"Thailand/16681/1984, Concentration 99.9 uM, Number of replicates 2.0, Standard deviation 0.4014376052982588 %",91.2%
Cc1cc(CO)c2cccc(NC(=O)[C@@H](N)CC(N)=O)c2n1,inhibition,"Thailand/16681/1984, Concentration 49.95 uM, Number of replicates 2.0, Standard deviation 1.8295341709834483 %",-3.67%
same,inhibition,"Thailand/16681/1984, Concentration 99.9 uM, Number of replicates 2.0, Standard deviation 6.049352845396267 %",-1.2%
Cc1cc(CO)c2cccc(NC(=O)[C@@H](N)CCN)c2n1,inhibition,"Thailand/16681/1984, Concentration 49.95 uM, Number of replicates 2.0, Standard deviation 3.3658560886244877 %",-1.14%
same,inhibition,"Thailand/16681/1984, Concentration 99.9 uM, Number of replicates 2.0, Standard deviation 3.0766976877592507 %",-5.81%
Cc1cc(CO)c2cccc(Cc3ccccc3NC(=O)[C@@H](N)CC(N)=O)c2n1,inhibition,"Thailand/16681/1984, Concentration 49.95 uM, Number of replicates 2.0, Standard deviation 0.9388389208439332 %",28.9%
same,inhibition,"Thailand/16681/1984, Concentration 99.9 uM, Number of replicates 2.0, Standard deviation 1.1783962129832455 %",59.7%
Cc1nc(Cl)c(NC(=O)C2CCN(c3ccc(C=O)cc3)CC2)c(Cl)n1,inhibition,[1],12.8%
CC(C)(CO)NC(=O)c1cc(Cl)cc(NC(=O)Cn2cnccc2=O)c1,inhibition,"Thailand/16681/1984, Concentration 49.5 uM, Number of replicates 2.0, Standard deviation 0.3718016272993385 %",-3.9%
same,inhibition,"Thailand/16681/1984, Concentration 99.01 uM, Number of replicates 2.0, Standard deviation 1.0416819516575477 %",-5.97%
same,inhibition,"Thailand/16681/1984, Concentration 198.0 uM, Number of replicates 2.0, Standard deviation 1.29652000519297 %",-5.4%
O=Cc1ccc(N2CCC(C(=O)N3CCN(C(=O)C(F)(F)F)CC3)CC2)cc1,inhibition,[1],8.59%
Cc1n[nH]c(CC(=O)N2CCC[C@H](n3cnc(C(N)=O)n3)C2)n1,inhibition,"Thailand/16681/1984, Concentration 49.5 uM, Number of replicates 2.0, Standard deviation 0.8615620840433298 %",-1.22%
same,inhibition,"Thailand/16681/1984, Concentration 99.01 uM, Number of replicates 2.0, Standard deviation 0.2938998370290156 %",-1.99%
same,inhibition,"Thailand/16681/1984, Concentration 198.0 uM, Number of replicates 2.0, Standard deviation 1.103757347430939 %",-0.94%
Cn1cc(NC(=O)c2ccccc2C(F)(F)F)c(-c2cnn(C)n2)n1,inhibition,"Thailand/16681/1984, Concentration 49.5 uM, Number of replicates 2.0, Standard deviation 0.32036291597833877 %",-2.97%
same,inhibition,"Thailand/16681/1984, Concentration 99.01 uM, Number of replicates 2.0, Standard deviation 1.175972600606475 %",-3.46%
same,inhibition,"Thailand/16681/1984, Concentration 198.0 uM, Number of replicates 2.0, Standard deviation 1.0582279614459547 %",-3.2%
O=Cc1ccc(N2CCC(C(=O)Nc3ccc4scnc4c3)CC2)cc1,inhibition,[1],13%
O[C@]1(C(F)(F)F)CC[C@H](CNCc2nnc3ccccn23)CC1,inhibition,"Thailand/16681/1984, Concentration 49.5 uM, Number of replicates 2.0, Standard deviation 2.244095461971029 %",4.51%
same,inhibition,"Thailand/16681/1984, Concentration 99.01 uM, Number of replicates 2.0, Standard deviation 1.4092400656614155 %",4.61%
same,inhibition,"Thailand/16681/1984, Concentration 198.0 uM, Number of replicates 2.0, Standard deviation 2.783814769891106 %",1.75%
CCc1nc([C@@H](C)NC(=O)c2ccc(O)c(NC(=O)c3ccncc3F)c2C)n[nH]1,inhibition,"Thailand/16681/1984, Concentration 49.5 uM, Number of replicates 2.0, Standard deviation 0.640305880758115 %",-3.94%
same,inhibition,"Thailand/16681/1984, Concentration 99.01 uM, Number of replicates 2.0, Standard deviation 0.7647439452243474 %",-3.61%
same,inhibition,"Thailand/16681/1984, Concentration 198.0 uM, Number of replicates 2.0, Standard deviation 1.5490355987880475 %",-3.27%
Cc1cn2nnc(C(=O)N[C@H]3CCCCn4c3n[nH]c4=O)c2c(=O)[nH]1,inhibition,"Thailand/16681/1984, Concentration 49.5 uM, Number of replicates 2.0, Standard deviation 0.2359641679366373 %",-0.501%
same,inhibition,"Thailand/16681/1984, Concentration 99.01 uM, Number of replicates 2.0, Standard deviation 0.10523355791430405 %",-0.563%
same,inhibition,"Thailand/16681/1984, Concentration 198.0 uM, Number of replicates 2.0, Standard deviation 0.06258385535382655 %",-1.4%
O=Cc1ccc(N2CCC(C(=O)Nc3nnc(C(F)(F)F)s3)CC2)cc1,inhibition,[1],12.7%
O=Cc1ccc(N2CCC(C(=O)N3CCNC(=O)C34CCCCC4)CC2)cc1,inhibition,[1],13.7%
CCCCN(Cc1ccc(F)cc1)C(=O)C1CCN(c2ccc(C=O)cc2)CC1,inhibition,[1],16.4%
COc1cc(C(=O)Nc2cnc3ccccc3c2)nc(N2CCNCC2)n1,inhibition,"Thailand/16681/1984, Concentration 49.5 uM, Number of replicates 2.0, Standard deviation 9.540542197549359 %",4.46%
same,inhibition,"Thailand/16681/1984, Concentration 99.01 uM, Number of replicates 2.0, Standard deviation 4.349736840709832 %",6.31%
same,inhibition,"Thailand/16681/1984, Concentration 198.0 uM, Number of replicates 2.0, Standard deviation 5.514135579540427 %",7.41%
O=Cc1ccc(N2CCC(C(=O)N3CCCN(c4ccc(C(F)(F)F)cn4)CC3)CC2)cc1,inhibition,[1],9.22%
Cc1cc(CO)c2cccc(Cc3cccc(NC(=O)c4cc(C(=O)O)[nH]n4)c3)c2n1,inhibition,"Thailand/16681/1984, Concentration 49.95 uM, Number of replicates 2.0, Standard deviation 0.024232414845035546 %",4.13%
same,inhibition,"Thailand/16681/1984, Concentration 99.9 uM, Number of replicates 2.0, Standard deviation 0.7422093740247248 %",7.91%
COCc1cc(-c2ccccc2C(=O)Nc2cnn(C)c2)ccn1,inhibition,"Thailand/16681/1984, Concentration 49.5 uM, Number of replicates 2.0, Standard deviation 1.4111132401966338 %",-5.45%
same,inhibition,"Thailand/16681/1984, Concentration 99.01 uM, Number of replicates 2.0, Standard deviation 1.6255328031848963 %",-5.34%
same,inhibition,"Thailand/16681/1984, Concentration 198.0 uM, Number of replicates 2.0, Standard deviation 0.730186058256325 %",-4.12%
O=Cc1ccc(N2CCC(C(=O)NCC(=O)Nc3ccc(F)c(F)c3)CC2)cc1,inhibition,[1],14.1%
